# Data reported in PubChem BioAssay AID2113 (National Center for Advancing Translational Sciences (NCATS), 2009).
# Results filed as inconclusive are left out. A number with no mark means an inactive call. Active and inactive are the calls of the source. The call rests on the fitted dose curve; in most records, active means well fitted curve in either direction with a large enough effect; inconclusive means small, poorly fitted or top-dose-only effect; inactive means no such curve, though single readings can be large or run the other way.
# Target: Lysosomal alpha-glucosidase (Homo sapiens) (UniProt P10253)
# Assay: Confirmation of Inhibitors and Activators of Human alpha-Glucosidase From Spleen Homogenate;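 on Potency: fluorescence of 4-methylumbelliferone released from a fluorogenic glucopyranoside substrate at pH 5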; on activity change, both directions: 0% is about no effect
# Conditions: alpha-glucosidase enzyme activity; series mostly up to 60.5 µM; activity change, both directions: at the top concentration
# Outline: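 Fluorogenic assay using human spleen homogenate (1 ug) as enzyme source with 1 mM 4-methylumbelliferyl-alpha-D-glucopyranoside, pH 5.0 citrate buffer, 40 min at 37 C. 4-MU read (Ex 365/Em 440) after NaOH/glycine stop; AC50 from Hill fits.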
# Potency means the concentration at half of the fitted maximal effect.
Structure (SMILES),Potency,"activity change, both directions"
Cc1ccc(S(=O)(=O)N2CCN(C(=O)N(c3ccccc3)c3ccccc3)CC2)cc1,inactive,–
Cc1sc(-c2cc3c(ccc4ccccc43)oc2=O)nc1-c1ccccc1,–,3.68%
Cn1c(=O)c2c(nc(NCc3ccc4c(c3)OCO4)n2Cc2ccc(F)cc2)n(C)c1=O,–,-1.05%
Cc1ccc2c(c1)c1ncnc(N3CCC4(CC3)OCCO4)c1n2C,–,8.53% [at 31.5 µM]
NN=C1c2cc(S(=O)(=O)NCCO)ccc2-c2ccc(S(=O)(=O)NCCO)cc21,–,0.552%
CCCN1CNc2c(c(=O)[nH]c(=S)n2CCc2ccccn2)C1,–,-10.2%
N#Cc1ccc(S(=O)(=O)N2CCOCC2)cc1,–,-2.24%
CC1CCc2c(nc3ncnn3c2N2CCN(c3ccccc3F)CC2)C1 (stereo unspecified),–,-3.74% [at 31.5 µM]
COc1ccc(/C=C/c2nnc(NC(=O)CSc3ccccc3)s2)cc1,–,2.85%
O=S(=O)(c1ccc(O)cc1)N1CCOCC1,–,-3.67%
CN1CCN(S(=O)(=O)c2ccccc2)CC1,–,3.17%
COc1ccc(CCn2cc(C#N)c(=O)[nH]c2=O)cc1OC,–,-2.91% [at 31.5 µM]
Cc1ccc(N/N=C2\CCS(=O)(=O)c3sccc32)cc1,–,1.95%
CCCN1CNc2c(c(=O)[nH]c(=S)n2CCC(C)C)C1,–,-14.7%
CC(=O)Nc1ccc(S(=O)(=O)/N=C2/NC(=O)/C(=C\c3ccco3)S2)cc1,–,1.22% [at 31.5 µM]
O=c1[nH]c2ccccc2nc1/C=C/c1ccc2c(c1)OCO2,–,3.87%
CCc1sc(-c2cc3ccc(O)cc3oc2=O)nc1-c1ccccc1,–,-3.17%
CC(=O)c1ccc(N2CCN(S(=O)(=O)c3ccc4c(c3)CCC(=O)N4)CC2)cc1,–,2.9%

Structure (SMILES),Potency,"activity change, both directions"
CCCN1CNc2c(c(=O)[nH]c(=S)n2-c2ccccc2Cl)C1,–,1.89% [at 31.5 µM]
CCc1sc(-c2cc3ccccc3oc2=O)nc1-c1cc(C)ccc1C,31.6 µM (active),–
Clc1ncc(C#Cc2ccccc2)c2ncncc12,–,3.9%
CC1S/C(=N\N=C\c2cccc([N+](=O)[O-])c2)N(C(C)(C)C)C1=O (stereo unspecified),–,-1.21% [at 31.5 µM]
C(=C/c1nccc2c1[nH]c1ccccc12)/c1ccc2c(c1)OCO2,–,22.5%
CCCN1CNc2c(c(=O)[nH]c(=S)n2Cc2ccc(OC)c(OC)c2)C1,12.6 µM (active),–
Cc1ccc(N=Nc2c(N)nn(-c3ccccc3)c2N)cc1,–,4.65%
O=C1Cc2cc(S(=O)(=O)N3CCN(c4ccc([N+](=O)[O-])cc4)CC3)ccc2N1,3.66 µM [inhibitor] (active),–
Cc1ccc(-c2cc(C(=O)N/N=C/c3c(C)nn(-c4ccccc4)c3C)n[nH]2)s1,–,2.38%
CC(=O)c1ccc(N2CCN(S(=O)(=O)c3ccc4[nH]c(=O)[nH]c4c3)CC2)cc1,–,0.795%
O=C(c1cc2c(ccc3ccccc32)oc1=O)N1CCN(CCO)CC1,–,11.3% [at 31.5 µM]
N#CCCN1CCN(S(=O)(=O)c2ccc(S(=O)(=O)N3CCOCC3)cc2)CC1,–,-6.93%
OCC(CO)NC1C[C@](O)(CO)[C@@H](O)[C@H](O)[C@H]1O (stereo partly specified),–,-99.6% [at 286 µM]
CCCN1CNc2c(c(=O)[nH]c(=S)n2CCc2ccc(OC)cc2OC)C1,15.8 µM (active),–
O=S(=O)(c1cccc(Cl)c1)N1CCOCC1,–,-1.48%
NC(=NCc1ccccc1)NC(=O)c1nc(Cl)c(N)nc1N,–,-54%
O=C(CSc1ccccc1)Nc1nnc(/C=C/c2ccccc2)s1,–,14%
COc1ccc(CCc2c[nH]c(=O)c3cncnc23)cc1OC,–,0.974%
